Data as given in PubChem BioAssay.
“And” between values parts separate entries of the source, which are not always exact repeats. Equal values may be shown once. Records with an inconclusive call do not appear. The source made the active and inactive calls.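 How the source made its calls, unless noted: active means binding below the plate cutoff, the plate median minus 3 SD, with a reading above zero; inconclusive means below the plate cutoff but reading exactly zero; inactive means the rest.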 Square brackets hold non-standard residues; d marks the D form. Peptide text beside a SMILES is read from it. ξ: configuration not given here. ξV = CC(C)C(N)C(=O)O

Tests used:
[1] = rapamycin-like changes in RPL19A-GFP expression – cell-based, S. cerevisiae, multiplex flow cytometry, primary screen (AID 1862; in the data active means percent of DMSO control GFP below about 86%;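 further: lower values mimic rapamycin by blocking the RPL19A rise seen in DMSO cells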); details: S. cerevisiae RPL19A-GFP strain, flow cytometry fluorescence, 3 h; at 10 µM; stronger effect = lower value
[2] = TOR pathway GLN3 branch reporter MEP2-GFP changes – S. cerevisiae, multiplex flow cytometry, primary screen (AID 1867;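 active means GFP response, as percent of the DMSO control, above the screen-wide mean plus 3 SD, about 139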;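 further: median GFP channel fluorescence of barcode-gated MEP2-GFP cells measured by flow cytometry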); details: S. cerevisiae MEP2-GFP strain, 3 h, at 10 µM, stronger effect = higher value, 100% means same as DMSO wells
[3] = TOR pathway RTG branch CIT2 reporter changes – S. cerevisiae, GFP fusion, multiplex flow cytometry, primary screen (AID 1870;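 active means percent response above a set limit, the screen-wide mean plus 3 SD, cut at about 130% in these data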;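 further: barcoded CIT2-GFP strain pooled with four other GFP strains with rapamycin as positive control; median GFP fluorescence per well over plate mean of DMSO wells so 100% = DMSO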); details: S. cerevisiae CIT2-GFP expression, 3 h, at 10 µM, stronger effect = higher value
[4] = TOR pathway LAP4-GFP level changes – S. cerevisiae, multiplex flow cytometry, primary screen (AID 1873;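 active means GFP signal, as percent of the solvent control, above the screen mean plus 3 SD, about 149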); details: S. cerevisiae LAP4-GFP expression, 3 h, at 10 µM, stronger effect = higher value
[5] = yeast AGP1-GFP level changes, GLN3 branch – cell-based, multiplex flow cytometry, S. cerevisiae, primary screen (AID 1887;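 active means GFP signal above the screen-wide mean plus 3 SD, that is over about 124.5% of the solvent control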;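 further: AGP1-GFP fusion strain of S. cerevisiae within a five-strain barcoded multiplex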); details: 3 h, at 10 µM, stronger effect = higher value
[6] = reduced mouse 2C T cell binding to pMHC/ICAM-1 vesicles – MLPCN validation set, flow cytometry, LFA-1/ICAM-1 modulator project, pilot screen (AID 2523;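 active means response below a set limit, under 55% cells CD8-positive and vesicle-bound, and CD8 cells' 90th-percentile brightness under 279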;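 on vesicle binding response: mean PE anti-B7-1 fluorescence of CD8+ cells relative to row control; 100% = QL9-loaded vesicles with DMSO vehicle in the same plate row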); details: 2C mouse CD8+ T cells, at 7 µM, stronger effect = lower value; double positive events: measured here: CD8+/vesicle+ event percentage
[7] = molecular target: Integrin beta-1 (Homo sapiens) + Integrin alpha-4 (Homo sapiens) (UniProt P13612+P05556); assay: alpha4beta1 integrin LIBS antibody binding reduction – U937 cells, HUTS-21 mAb, flow cytometry, validation set, VLA-4 allosteric modulator project, pilot screen (AID 2674;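 active means inhibition above 50%, about 3 SD of the validation set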;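 further: antibody binding induced by the VLA-4 ligand LDV present at three times its Kd; 0% = LDV ligand with antibody and no compound and 100% = antibody without LDV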); details: HUTS-21 LIBS mAb binding, at 6.7 µM, stronger effect = higher value, binding induced by LDV ligand
[8] = calorie-restriction mimetic ROS inhibitors, yeast – validation compound set, pilot screen (AID 2706;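 active means superoxide response below 65% of plate, a cut near 3 SD across the whole screen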;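 further: yeast exposed to compound for one week at 30 degrees C before staining; 100% = mean of all compound wells on the same plate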); details: S. cerevisiae aging, superoxide DHE fluorescence; at 10 µM; stronger effect = lower value
[9] = molecular target: Beta-adrenergic receptor kinase 1 (Homo sapiens) (UniProt P25098); assay: GRK2 binders displacing RNA aptamer, biochemical, validation, human GRK2, bead flow cytometry (AID 488806;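 active means aptamer binding inhibition above 30%, about 3 SD of noise from non-fluorescent compounds; inactive means inhibition at or below 30%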); details: bead-bound GRK2, FAM-aptamer displacement, at 10 µM, stronger effect = higher value
[10] = molecular target: Beta-2 adrenergic receptor (Homo sapiens) (UniProt P07550); assay: agonist-induced loss of surface beta2AR – cell-based, FAP fluorogen, flow cytometry, validation set, pilot screen (AID 504459;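 active means percent response above 42, roughly 3 SD of non-fluorescent test compounds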;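 further: agonist-driven loss of surface beta2AR via internalization measured by FAP dye flow cytometry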); details: Am2.2-beta2AR cells, at 10 µM, stronger effect = higher value
[11] = molecular target: AP-2 complex subunit beta (Homo sapiens) (UniProt P63010); assay: beta-arrestin/AP2 interaction blockers – biochemical, validation set, GST-AP2 beads, flow cytometry, pilot screen (AID 504541;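 active means inhibition above 54%, about 3 SD of non-fluorescent compounds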;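 further: AP2 carries R879A mutation and is captured from E. coli lysate; bead-bound FITC arrestin peptide fluorescence measuring arrestin peptide binding to AP2; 0% = DMSO wells and 100% = excess unlabeled arrestin peptide control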); details: FITC arrestin peptide, at 10 µM, stronger effect = higher value, AP2 beta2 appendage fragment, R879A mutant
[12] = cytosolic pH regulators acting via V-ATPase – S. cerevisiae, pHLuorin, HTS validation (AID 504600; in the data active means response above about 15%;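 further: plate controls were DMSO for no effect and reference compound for full effect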); details: V-ATPase proton transport, at 10 µM, stronger effect = higher value
[13] = tested on: anti-desmoglein-3 scFv antibody binding to human DSG3; assay: blockers of pathogenic pemphigus antibody–desmoglein-3 binding – biochemical, validation compound set, bead-based, flow cytometry, pilot screen (AID 588368); details: Protein G beads, DSG3-Fc, scFv-GFP binding, at 10 µM, stronger effect = lower value;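 further: signal is the median channel fluorescence of bead-bound GFP antibody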
[14] = Nile Red efflux blockade in pump-expressing yeast – validation compound set, multiplex, phenotypic, pilot screen (AID 588506;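 active means efflux inhibition above 0.42, the validation set average plus 4 SD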;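 further: Nile Red retained in cells so higher fluorescence means more efflux inhibition; 0 = negative control wells and 1 = enniatin B 25 µM full block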); details: S. cerevisiae pump-expressing triplex, Nile Red efflux flow cytometry; at 10 µM; stronger effect = higher value; the pumps come from Candida albicans
[15] = molecular target: ATP-binding cassette sub-family B member 6 (Homo sapiens) (UniProt Q9NP58); assay: blockers of ABCB6-driven porphyrin uptake – K562-ABCB6 cells, flow cytometry, validation set, pilot screen (AID 588550;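 active means inhibition above the screen-wide mean plus 3 SD, about 51%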;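 further: 0% = DMSO wells and 100% = benzethonium chloride 70 µM positive control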); details: K562-ABCB6 porphyrin accumulation, 1 h, at 10 µM, stronger effect = higher value
[16] = AML differentiation inducers, ER-HoxA9 marrow cells – cell-based, GFP/MAC1 double positive, flow cytometry, validation set, primary screen (AID 588685;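 active means differentiation response of at least 50%, scaled between solvent and reference control, from cells with both markers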;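 further: compound exposure lasts four days before antibody staining and flow analysis; 0% = DMSO wells and 100% = 5 µM fulvestrant positive control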); details: stronger effect = higher value, normalized: vehicle 0, fulvestrant 100

ATP-binding cassette sub-family B member 6 (Homo sapiens), sequence (Q9NP58 whole entry, looked up): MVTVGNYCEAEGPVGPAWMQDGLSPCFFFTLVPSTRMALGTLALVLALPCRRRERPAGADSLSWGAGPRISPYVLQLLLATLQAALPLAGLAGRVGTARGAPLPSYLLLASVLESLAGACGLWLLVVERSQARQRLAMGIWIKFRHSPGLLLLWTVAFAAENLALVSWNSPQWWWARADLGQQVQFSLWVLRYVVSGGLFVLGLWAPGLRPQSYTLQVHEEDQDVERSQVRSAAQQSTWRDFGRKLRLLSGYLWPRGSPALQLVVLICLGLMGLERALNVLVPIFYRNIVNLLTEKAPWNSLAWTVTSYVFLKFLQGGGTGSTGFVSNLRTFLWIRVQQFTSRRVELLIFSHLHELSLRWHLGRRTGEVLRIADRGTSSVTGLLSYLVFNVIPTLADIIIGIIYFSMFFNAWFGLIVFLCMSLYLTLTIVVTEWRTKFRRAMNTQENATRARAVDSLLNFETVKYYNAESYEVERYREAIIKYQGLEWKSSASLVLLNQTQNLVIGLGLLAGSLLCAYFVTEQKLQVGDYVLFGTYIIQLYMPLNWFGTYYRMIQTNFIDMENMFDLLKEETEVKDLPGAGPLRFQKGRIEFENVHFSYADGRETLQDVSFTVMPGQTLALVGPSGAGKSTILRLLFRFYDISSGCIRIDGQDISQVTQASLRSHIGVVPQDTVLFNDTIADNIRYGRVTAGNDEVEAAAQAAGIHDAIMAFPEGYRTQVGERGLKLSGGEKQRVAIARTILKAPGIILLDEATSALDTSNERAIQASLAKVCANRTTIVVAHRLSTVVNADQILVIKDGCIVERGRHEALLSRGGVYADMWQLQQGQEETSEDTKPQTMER
Beta-adrenergic receptor kinase 1 (Homo sapiens), sequence (P25098 whole entry, looked up): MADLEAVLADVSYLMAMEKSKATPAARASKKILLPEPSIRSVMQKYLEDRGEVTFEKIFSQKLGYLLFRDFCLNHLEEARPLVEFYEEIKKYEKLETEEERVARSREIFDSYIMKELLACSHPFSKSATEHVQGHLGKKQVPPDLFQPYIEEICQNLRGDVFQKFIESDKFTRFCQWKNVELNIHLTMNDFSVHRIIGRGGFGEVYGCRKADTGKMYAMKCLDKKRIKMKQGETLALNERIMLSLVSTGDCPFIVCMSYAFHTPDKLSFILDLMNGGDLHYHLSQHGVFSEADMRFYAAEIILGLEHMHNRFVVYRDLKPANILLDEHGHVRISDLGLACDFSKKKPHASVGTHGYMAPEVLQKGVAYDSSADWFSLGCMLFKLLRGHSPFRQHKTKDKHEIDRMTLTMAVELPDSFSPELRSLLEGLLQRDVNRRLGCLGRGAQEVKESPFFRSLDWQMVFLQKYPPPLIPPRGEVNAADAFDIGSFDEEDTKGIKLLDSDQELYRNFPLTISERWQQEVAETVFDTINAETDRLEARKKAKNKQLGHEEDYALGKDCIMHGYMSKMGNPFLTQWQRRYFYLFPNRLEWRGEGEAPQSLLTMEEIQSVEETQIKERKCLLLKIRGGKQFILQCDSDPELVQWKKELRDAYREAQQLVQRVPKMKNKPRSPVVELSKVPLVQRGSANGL
AP-2 complex subunit beta (Homo sapiens), sequence (P63010 whole entry, looked up, the tested form may be a part, one chain of several): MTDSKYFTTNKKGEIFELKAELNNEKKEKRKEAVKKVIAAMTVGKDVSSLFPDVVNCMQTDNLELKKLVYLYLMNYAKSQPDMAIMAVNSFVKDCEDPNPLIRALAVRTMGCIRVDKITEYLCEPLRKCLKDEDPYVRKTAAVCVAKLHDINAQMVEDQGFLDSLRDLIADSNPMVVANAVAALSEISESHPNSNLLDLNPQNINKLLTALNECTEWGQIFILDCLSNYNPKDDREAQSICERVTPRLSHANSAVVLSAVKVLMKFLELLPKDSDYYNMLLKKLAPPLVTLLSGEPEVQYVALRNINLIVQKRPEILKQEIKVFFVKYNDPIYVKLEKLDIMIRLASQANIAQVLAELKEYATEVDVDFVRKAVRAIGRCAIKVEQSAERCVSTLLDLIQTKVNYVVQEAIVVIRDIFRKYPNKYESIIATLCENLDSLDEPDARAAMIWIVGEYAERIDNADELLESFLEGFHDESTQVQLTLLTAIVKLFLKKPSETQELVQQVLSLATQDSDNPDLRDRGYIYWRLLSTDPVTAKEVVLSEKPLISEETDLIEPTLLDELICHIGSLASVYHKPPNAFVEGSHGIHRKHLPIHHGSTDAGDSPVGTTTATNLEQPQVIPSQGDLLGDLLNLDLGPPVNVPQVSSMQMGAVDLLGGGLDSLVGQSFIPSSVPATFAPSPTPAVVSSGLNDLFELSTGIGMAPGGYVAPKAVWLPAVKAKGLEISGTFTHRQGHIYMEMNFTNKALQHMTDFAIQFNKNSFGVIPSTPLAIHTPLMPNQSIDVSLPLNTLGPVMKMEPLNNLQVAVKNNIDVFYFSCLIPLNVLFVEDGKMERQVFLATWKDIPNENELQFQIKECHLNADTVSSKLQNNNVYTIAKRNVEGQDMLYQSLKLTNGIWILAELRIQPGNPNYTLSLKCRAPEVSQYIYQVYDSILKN
Beta-2 adrenergic receptor (Homo sapiens), sequence (P07550 whole entry, looked up): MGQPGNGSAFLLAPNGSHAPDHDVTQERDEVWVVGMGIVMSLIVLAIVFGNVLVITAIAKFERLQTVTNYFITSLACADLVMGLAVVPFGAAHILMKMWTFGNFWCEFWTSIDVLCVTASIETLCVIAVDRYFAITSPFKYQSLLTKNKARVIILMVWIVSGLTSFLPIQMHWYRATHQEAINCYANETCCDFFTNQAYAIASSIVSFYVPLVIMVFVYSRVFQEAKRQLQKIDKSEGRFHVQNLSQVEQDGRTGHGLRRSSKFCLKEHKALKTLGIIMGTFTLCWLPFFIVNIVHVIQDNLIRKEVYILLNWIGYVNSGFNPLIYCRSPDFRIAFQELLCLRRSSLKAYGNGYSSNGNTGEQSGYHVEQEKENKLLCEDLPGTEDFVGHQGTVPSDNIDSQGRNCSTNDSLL
Integrin beta-1 (Homo sapiens) + Integrin alpha-4 (Homo sapiens), sequence (P05556 whole entry, looked up): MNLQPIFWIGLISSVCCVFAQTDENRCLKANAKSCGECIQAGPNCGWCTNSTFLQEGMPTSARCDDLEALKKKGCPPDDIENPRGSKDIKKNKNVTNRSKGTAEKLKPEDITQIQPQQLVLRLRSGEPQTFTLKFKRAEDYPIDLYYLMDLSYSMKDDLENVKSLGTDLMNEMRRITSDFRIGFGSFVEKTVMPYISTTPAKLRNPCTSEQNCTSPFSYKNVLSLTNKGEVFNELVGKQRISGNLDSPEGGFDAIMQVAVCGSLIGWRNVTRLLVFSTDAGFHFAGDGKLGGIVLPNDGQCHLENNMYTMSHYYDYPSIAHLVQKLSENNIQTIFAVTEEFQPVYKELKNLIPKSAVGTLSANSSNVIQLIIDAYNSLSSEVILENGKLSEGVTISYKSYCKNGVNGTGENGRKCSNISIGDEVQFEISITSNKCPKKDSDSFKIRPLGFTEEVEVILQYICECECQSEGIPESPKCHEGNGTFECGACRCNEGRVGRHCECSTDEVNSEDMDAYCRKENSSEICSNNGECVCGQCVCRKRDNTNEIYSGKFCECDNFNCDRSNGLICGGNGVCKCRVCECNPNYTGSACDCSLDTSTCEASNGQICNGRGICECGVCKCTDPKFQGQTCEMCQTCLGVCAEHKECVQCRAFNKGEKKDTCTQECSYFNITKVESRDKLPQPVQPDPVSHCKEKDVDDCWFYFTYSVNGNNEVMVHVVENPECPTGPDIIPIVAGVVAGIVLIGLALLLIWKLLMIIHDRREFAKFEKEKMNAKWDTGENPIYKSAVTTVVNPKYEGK
Integrin beta-1 (Homo sapiens) + Integrin alpha-4 (Homo sapiens), sequence (P13612 whole entry, looked up): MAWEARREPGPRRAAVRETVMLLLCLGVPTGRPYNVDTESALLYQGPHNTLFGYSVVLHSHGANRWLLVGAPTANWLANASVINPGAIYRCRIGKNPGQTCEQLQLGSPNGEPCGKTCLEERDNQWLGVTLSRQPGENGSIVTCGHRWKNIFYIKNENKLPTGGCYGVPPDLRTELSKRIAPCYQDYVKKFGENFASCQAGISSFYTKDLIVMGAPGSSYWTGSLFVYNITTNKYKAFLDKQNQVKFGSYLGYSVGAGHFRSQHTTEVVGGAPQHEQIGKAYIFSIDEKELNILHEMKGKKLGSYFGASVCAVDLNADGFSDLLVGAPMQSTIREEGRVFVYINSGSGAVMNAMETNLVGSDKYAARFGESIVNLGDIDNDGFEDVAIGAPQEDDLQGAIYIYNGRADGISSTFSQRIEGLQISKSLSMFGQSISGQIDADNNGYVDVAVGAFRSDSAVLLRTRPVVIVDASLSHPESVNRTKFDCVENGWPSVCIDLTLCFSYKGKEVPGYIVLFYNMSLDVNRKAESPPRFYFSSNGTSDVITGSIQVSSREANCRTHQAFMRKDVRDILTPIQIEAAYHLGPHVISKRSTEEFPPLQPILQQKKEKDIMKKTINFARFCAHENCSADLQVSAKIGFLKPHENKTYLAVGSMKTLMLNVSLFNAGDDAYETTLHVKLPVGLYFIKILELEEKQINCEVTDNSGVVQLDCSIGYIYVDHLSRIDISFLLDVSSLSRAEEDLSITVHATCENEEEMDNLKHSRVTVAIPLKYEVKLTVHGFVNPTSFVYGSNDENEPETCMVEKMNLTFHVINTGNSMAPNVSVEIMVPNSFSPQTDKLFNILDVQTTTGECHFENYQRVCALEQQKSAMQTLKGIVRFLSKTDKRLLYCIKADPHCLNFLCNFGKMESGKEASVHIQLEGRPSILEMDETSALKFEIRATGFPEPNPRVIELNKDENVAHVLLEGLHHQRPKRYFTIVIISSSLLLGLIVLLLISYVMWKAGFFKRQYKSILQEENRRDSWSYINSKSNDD

SMILES	percent of DMSO control GFP [1]	GFP response vs DMSO [2]	percent response of DMSO control [3]	GFP response vs DMSO [4]	GFP response, % of DMSO [5]	double positive events [6]	vesicle binding response [6]	inhibition [7]	superoxide response (% of plate) [8]	aptamer binding inhibition [9]	response [10]	inhibition [11]	response [12]	binding (% of control) [13]	efflux inhibition (fraction of control) [14]	inhibition [15]	differentiation response [16]
COc1ccc2c(c1OC)C(C1c3c(cc4c(c3OC)OCO4)CCN1C)OC2=O (stereo unspecified)	107% (inactive)	93% (inactive)	121% (inactive)	88.7% (inactive)	111% (inactive)	60.6%	54.2% (inactive)	-23.3% (inactive)	95.3% (inactive)	1% (inactive)	-7.53% (inactive)	-1.99% (inactive)	2.98% (inactive)	98.9% (inactive)	0.02 (inactive)	6% (inactive)	-2.69% (inactive)
O=C1C2CC=C(Cl)CC2C(=O)N1CCc1c[nH]c2ccccc12 (stereo unspecified)	90.2% (inactive)	108% (inactive)	104% (inactive)	80.9% (inactive)	97.5% (inactive)	55.5%	129% (inactive)	16.2% (inactive)	114% (inactive)	8% (inactive)	-5.28% (inactive)	0.6% (inactive)	-1.1% (inactive)	103% (inactive)	0.09 (inactive)	12% (inactive)	-12.3% (inactive)
CC(=O)NC(C(=O)NCC(N)=O)C(C)C (stereo unspecified) (Ac-[ξV]-Gly-NH2)	104% (inactive)	93% (inactive)	111% (inactive)	95.3% (inactive)	97.3% (inactive)	65.3%	195% (inactive)	-7.72% (inactive)	93.7% (inactive)	-2% (inactive)	-7.22% (inactive)	-9.46% (inactive)	0.49% (inactive)	96.9% (inactive)	-0.2 (inactive)	0% (inactive)	13.9% (inactive)
CC(C)CC(NC(=O)CNC(=O)C1O[C@@H]2OC(C)(C)O[C@@H]2[C@H]2OC(C)(C)O[C@@H]12)C(=O)O (stereo partly specified)	101% (inactive)	104% (inactive)	102% (inactive)	99.9% (inactive)	102% (inactive)	62.4%	214% (inactive)	-46.1% (inactive)	97.8% (inactive)	-1% (inactive)	-1.33% (inactive)	9.78% (inactive)	-1.96% (inactive)	96.9% (inactive)	-0.04 (inactive)	-3% (inactive)	12.9% (inactive)
CCOC(=O)[C@H]1O[C@@H]1C(=O)N[C@@H](CC(C)C)C(=O)NCCC(C)C	91.1% (inactive)	135% (inactive)	97.9% (inactive)	82.5% (inactive)	91.7% (inactive)	55.3%	224% (inactive)	6.46% (inactive)	97% (inactive)	3% (inactive)	-8.75% (inactive)	-3.19% (inactive)	6.36% (inactive)	106% (inactive)	0.05 (inactive)	7% (inactive)	0.82% (inactive)
COc1c2c(nc3occc13)C(CC=C(C)C)(OC)C(O)CC2 (stereo unspecified)	89.1% (inactive)	131% (inactive)	110% (inactive)	95.7% (inactive)	98.2% (inactive)	63.2%	144% (inactive)	-4.21% (inactive)	95.4% (inactive)	6% (inactive)	3.58% (inactive)	-9.37% (inactive)	-1.04% (inactive)	103% (inactive)	0.01 (inactive)	11% (inactive)	3.28% (inactive)
CCCCOc1cc(C(=O)NCCN(CC)CC)c2ccccc2n1	94.8% (inactive)	128% (inactive)	106% (inactive)	79.8% (inactive)	92.8% (inactive)	48.4% and 71.1%	187% (inactive) and 185% (inactive)	13.8% (inactive) and 14.2% (inactive)	88.6% (inactive) and 105% (inactive)	-2% (inactive) and -3% (inactive)	-3.62% (inactive)	-5.17% (inactive) and -1.67% (inactive)	-31% (inactive) and -1.46% (inactive)	145% (inactive) and 101% (inactive)	0.03 (inactive) and 0.09 (inactive)	11% (inactive) and 10% (inactive)	7.87% (inactive) and 9.01% (inactive)
CC(=O)N(CCC(Cc1ccccc1)c1ccco1)Cc1ccco1 (stereo unspecified)	88.7% (inactive)	145% (active)	104% (inactive)	77.6% (inactive)	77.1% (inactive)	68.1%	172% (inactive)	-0.33% (inactive)	96.2% (inactive)	1% (inactive)	5.89% (inactive)	13.6% (inactive)	-4.34% (inactive)	97.4% (inactive)	-0.06 (inactive)	5% (inactive)	-3.28% (inactive)
CS(=O)c1ccccc1O (stereo unspecified)	103% (inactive)	98.8% (inactive)	92.8% (inactive)	93% (inactive)	99.2% (inactive)	67.1%	144% (inactive)	8.28% (inactive)	47.1% (active)	0% (inactive)	33.6% (inactive)	38.1% (inactive)	0.1% (inactive)	101% (inactive)	-0.15 (inactive)	11% (inactive)	3.45% (inactive)
C#CCOc1ccc2c(C)cc(=O)oc2c1	105% (inactive)	93% (inactive)	107% (inactive)	77.6% (inactive)	98.9% (inactive)	60.4%	603% (inactive)	3.7% (inactive)	98% (inactive)	4% (inactive)	-1.57% (inactive)	-7.76% (inactive)	-0.49% (inactive)	99.7% (inactive)	0.36 (inactive)	0% (inactive)	16.9% (inactive)
CC1(C)Cc2ccccc2-c2n[nH]c(=S)n21	99.1% (inactive)	102% (inactive)	101% (inactive)	102% (inactive)	104% (inactive)	61.1%	203% (inactive)	9.63% (inactive)	92.5% (inactive)	2% (inactive)	-1.77% (inactive)	56.7% (active)	-1.77% (inactive)	97.2% (inactive)	0.19 (inactive)	11% (inactive)	-14.8% (inactive)
C=CCn1c(N2CCCCCC2)nc2c1c(=O)n(C)c(=O)n2C	97.6% (inactive)	97.6% (inactive)	95.7% (inactive)	104% (inactive)	114% (inactive)	63.5%	220% (inactive)	7.4% (inactive)	112% (inactive)	3% (inactive)	-47.3% (inactive)	-11.7% (inactive)	0.52% (inactive)	95.9% (inactive)	0.17 (inactive)	7% (inactive)	-11.9% (inactive)
c1ccc(CC2=NCCN2)cc1	104% (inactive)	107% (inactive)	100% (inactive)	103% (inactive)	102% (inactive)	61.8%	181% (inactive)	0% (inactive)	101% (inactive)	-2% (inactive)	-7.37% (inactive)	-16.6% (inactive)	1.43% (inactive)	98% (inactive)	-0.07 (inactive)	-5% (inactive)	14.9% (inactive)
COc1ccc(-c2c3c(=O)n(C)c(=O)n(C)c3cn2C2CCCCC2)cc1	95.2% (inactive)	109% (inactive)	88.2% (inactive)	113% (inactive)	92.6% (inactive)	58.5%	132% (inactive)	-14.1% (inactive)	106% (inactive)	-1% (inactive)	14.9% (inactive)	1.05% (inactive)	2.1% (inactive)	95.5% (inactive)	0.05 (inactive)	9% (inactive)	-16.8% (inactive)
Cc1oncc1C(=O)Nc1ccc(C(F)(F)F)cc1	95.7% (inactive)	98.6% (inactive)	101% (inactive)	124% (inactive)	105% (inactive)	57.4%	171% (inactive)	3.99% (inactive)	101% (inactive)	10% (inactive)	-21.8% (inactive)	-2.96% (inactive)	6.73% (inactive)	96% (inactive)	-0.04 (inactive)	-7% (inactive)	-4.99% (inactive)
O=C(N1CCCC1)C12CC3CC(C1)CC(C(=O)N1CCCC1)(C3)C2	99.5% (inactive)	103% (inactive)	101% (inactive)	124% (inactive)	101% (inactive)	59.6%	219% (inactive)	9.13% (inactive)	104% (inactive)	-1% (inactive)	-2.88% (inactive)	-3.27% (inactive)	0.92% (inactive)	101% (inactive)	0.15 (inactive)	3% (inactive)	-7.2% (inactive)
C[N+](C)(C)CCCC(=O)c1ccc2c(c1)OCO2	94.4% (inactive)	111% (inactive)	96.7% (inactive)	107% (inactive)	97.7% (inactive)	59.8%	135% (inactive)	-22.3% (inactive)	104% (inactive)	0% (inactive)	-0.41% (inactive)	-2.19% (inactive)	0.48% (inactive)	101% (inactive)	-0.03 (inactive)	8% (inactive)	-12% (inactive)
CCN(CC)c1ccc(C2=NNC(=O)CC2C)cc1[N+](=O)[O-] (stereo unspecified)	97.4% (inactive)	102% (inactive)	95.8% (inactive)	119% (inactive)	105% (inactive)	60.7%	189% (inactive)	-15.4% (inactive)	110% (inactive)	3% (inactive)	0.9% (inactive)	-4.02% (inactive)	-0.46% (inactive)	98.9% (inactive)	-0.21 (inactive)	-22% (inactive)	-4% (inactive)
